Measurements as given in the supplement of paper PMC3334620.
The full ranking holds about 33,000 sequences; the median of “E-score (-0.5 to 0.5)” is about -0.043, and the highest 2% start at about 0.37. What follows is part of a selection rich in the highest values, with near analogues and random picks from the rest.

Biological target: T1, Upc2 (UniProt Q12151)
T1 sequence: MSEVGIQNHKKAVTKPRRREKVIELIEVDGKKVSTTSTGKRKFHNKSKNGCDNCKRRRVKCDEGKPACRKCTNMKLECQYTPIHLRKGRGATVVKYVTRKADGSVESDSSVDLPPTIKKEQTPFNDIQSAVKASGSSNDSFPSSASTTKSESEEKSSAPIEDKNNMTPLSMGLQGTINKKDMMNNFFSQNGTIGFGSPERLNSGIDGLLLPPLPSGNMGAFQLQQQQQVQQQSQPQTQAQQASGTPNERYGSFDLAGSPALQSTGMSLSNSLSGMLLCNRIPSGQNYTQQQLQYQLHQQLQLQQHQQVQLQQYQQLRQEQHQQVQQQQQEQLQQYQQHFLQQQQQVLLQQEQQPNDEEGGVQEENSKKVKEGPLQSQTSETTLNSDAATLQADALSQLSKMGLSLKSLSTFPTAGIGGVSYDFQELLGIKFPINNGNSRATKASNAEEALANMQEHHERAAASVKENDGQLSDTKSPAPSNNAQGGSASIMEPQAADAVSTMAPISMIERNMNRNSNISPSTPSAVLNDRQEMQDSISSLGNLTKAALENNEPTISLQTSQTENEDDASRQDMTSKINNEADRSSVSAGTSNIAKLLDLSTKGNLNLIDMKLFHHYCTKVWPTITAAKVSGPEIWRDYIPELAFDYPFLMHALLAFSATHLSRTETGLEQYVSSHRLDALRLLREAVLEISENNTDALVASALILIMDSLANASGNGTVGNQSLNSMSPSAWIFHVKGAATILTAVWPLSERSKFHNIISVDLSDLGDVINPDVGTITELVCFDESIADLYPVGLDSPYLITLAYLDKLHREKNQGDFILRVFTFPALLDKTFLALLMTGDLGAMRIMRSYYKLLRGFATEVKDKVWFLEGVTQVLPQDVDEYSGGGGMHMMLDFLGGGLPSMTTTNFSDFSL
Assay: PBM E-score (8-mer binding enrichment) (E-score (-0.5 to 0.5)); higher = stronger / more preferred TF binding
Details: protein concentration: 200 nM; construct: GST-full length
How it was run: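 The E-score, a modified Wilcoxon-Mann-Whitney statistic, was computed by the Universal PBM Analysis Suite for every ungapped eight-base word pooled with its reverse complement. Scans behind it were normalised with masliner after bound GST-tagged yeast transcription factors were detected with fluorescent anti-GST. The proteins, at about 100-200 nM, had been applied to universal all-10-mer Agilent arrays made double-stranded by primer extension.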

Sequence | PBM E-score
AACGTATA | 0.443
AGGTCGTG | 0.0575
GAATCGTC | 0.052
ACGAGCTG | 0.36
GCACGATA | -0.0168
AGCGTATG | 0.268
ACTACGAT | 0.16
GGTAGTTA | -0.14
AAGCGGCT | -0.0364
AACGAGAC | 0.437
CTTAACGC | 0.17
GGTTCGAA | 0.0921
CTGAACGC | 0.121
CAGGACGG | -0.164
CCTTCGTA | 0.441
CTATATAC | 0.358
CCGGAGAC | -0.0181
ACGTTAAA | 0.269
ACTCGTAA | 0.433
CACGAGTC | 0.00415
AGAGCATA | -0.0221
GGTACCAC | -0.18
ATTCTGTA | 0.0418
GATTGTGA | -0.112
AATACGGC | 0.291

Sequence | PBM E-score
CATACGGC | 0.383
AGATCGTC | -0.141
GCCCCTCC | -0.0822
AGTGAAAC | -0.0497
ACGAGGGA | 0.364
AATCGCAA | 0.0942
ATATACTG | 0.0777
ACCTAAGA | 0.0242
CAACGCTG | -0.0985
AAGTCGTG | -0.0736
ACTCGTAT | 0.483
ACGTTTTA | 0.188
CACGAAGC | 0.017
CTATACTC | 0.0215
CACGAAGA | 0.0935
AACTGGTG | -0.163
TTTCCAAA | -0.0113
ACGTTTAA | 0.407
CATCGTCA | -0.163
CACGAGTA | 0.126
ACCCTCGT | 0.419
CAGGTACG | 0.396
TAACGTCA | 0.0914
ACGACGGA | 0.37
GAGTACGC | -0.0301

Sequence | PBM E-score
TAGAACGA | 0.383
AAAGGTGG | -0.0797
CTGTCGAA | -0.181
CTCAGCTC | -0.114
CCGTACCC | 0.379
CATACAAA | 0.114
CTCGTACA | 0.489
CGTACCAG | 0.39
ACGAGGCC | 0.381
CCAATAGC | -0.22
AGACTGCG | -0.17
GAAACGAA | 0.41
CCTTCCAA | -0.216
TACATCGA | 0.038
GCTCCACC | -0.0776
GAATGCCC | 0.0462
ACCACCTC | -0.111
CGTTCGTC | 0.293
ACGATACA | 0.279
TATCAGGA | 0.0996
ACCCGTAG | -0.11
GCACTGGA | -0.0891
GCTCGTAC | 0.477
AACGAAAT | 0.398
GTCGCATA | 0.375

Sequence | PBM E-score
CATCAGCC | -0.104
AGAGATGA | -0.204
CGCAAACG | 0.412
ATAGACAT | -0.151
CATCGTAG | 0.295
CTCCTTAC | 0.112
ACCGAAAT | 0.141
ACACGAGC | 0.273
AATCGTAT | 0.44
ACGCACTC | 0.151
GAACGGCA | 0.27
TATGCGCA | 0.0561
GCGCACTA | -0.00558
AAGATTGA | -0.156
TATCGCGA | 0.182
ATCGTATG | 0.455
AAGGGGGC | 0.0404
AACGAGGT | 0.448
CCGTTTCG | 0.255
CCGACACC | 0.0358
CATCCTAC | -0.0778
AAGACCCT | -0.239
AATAAACA | 0.0907
CAGTCGTC | -0.106
AACCTAAC | -0.0536

Sequence | PBM E-score
AGTGAGAC | -0.0557
AGTATGAG | -0.125
CATATAAG | 0.17
ACTATCAG | -0.196
ACACGGTC | -0.099
ACTTATTC | -0.0293
CCATGCCG | -0.135
AGCTTATA | 0.0662
GCAGATCA | -0.161
GCTAAACC | 0.03
GCCGTTTA | 0.465
AAACGGAT | 0.37
AGCTATGG | -0.158
CCCTCGTA | 0.465
AAGAGGAC | -0.242
CATCTTGG | -0.305
AGCAGCAC | -0.113
AGTTTTCA | -0.0402
ACGAGGAC | 0.384
AGCTATAC | 0.309
AGTCGTCG | 0.0489
ATGGTCTG | -0.129
GATTAGCC | 0.0747
CTCGTTGA | 0.313
AATAGCCT | -0.081

Sequence | PBM E-score
GCTCGCTA | 0.196
GCATACCA | 0.00545
ATGACTAC | 0.0234
CGTTAAAA | 0.364
CGTATGGC | 0.413
CCGTCGGA | 0.0146
CTACGAGA | 0.359
AGTACCAG | -0.134
CCTGCAAA | -0.0886
ATCAAAAC | 0.0147
GTCTCACA | -0.0791
ATCGAGGA | 0.0976
GAGTACAA | -0.0557
CTGCGACC | -0.164
AGACGAAT | 0.0524
AACGAAGG | 0.401
GCGAGGCC | 0.2
CTTCGTCC | -0.316
AACGCGTT | 0.248
GAATTTGA | -0.0533
CGTCTAGA | 0.121
ACGAGTAA | 0.348
ACGAGCGC | 0.347
ATCGTTAC | 0.264
CTACGACC | 0.364

Sequence | PBM E-score
TCGCATAA | 0.383
ATCGATGA | -0.0519
AGTTTATA | 0.129
ATCTGAAG | -0.202
TCGTACCA | 0.476
CGTACCCA | 0.376
ACGAACCC | 0.301
CCTGAAGC | -0.175
GAACCACA | -0.0218
AGTCGTTG | 0.0644
AGTTGGCA | 0.0278
CCCTCACA | -0.164
CCAACCCA | -0.236
CTCATACC | 0.051
GAATACGA | 0.439
AGTATATA | 0.282
ATCGTAGG | 0.165
ACGTACGC | 0.254
GACGTATC | 0.156
CAGATACG | 0.375
CAGAGATG | -0.222
CATCGTCG | 0.106
GCCCCGCC | 0.112
AGTTACGG | 0.0766
ACTGTACA | 0.133
